# The list is not random: actives were taken first. Their share in the collection is about 7.1%.
# MARV entry inh – Marburg virus entry inhibition; 6.5% of 18,000 active; AID 720532; Potency, µM (top dose mostly 49.2 µM), for the others: at the highest dose activity change, negative = inhibition, usual class: inhibitors; Marburg virus pseudotype entry/binding inhibition, cell-based
# Lassa entry – Lassa virus entry inhibition; Lassa virus pseudotyped entry inhibition, cell-based qHTS; Potency, µM (highest dose often 49.2 µM), inactives show top-dose activity change, negative = inhibition, most hits filed as inhibitors; 4.1% of 18,000 active
# * = called active by the depositor; ? = inconclusive; nt = not tested or not shown; ! = not confirmed by another sample; [ ] = remark or other dose. The call rests on the fitted dose curve; tested in HEK293 cells. On the % scale 0 is the no-effect control and ±100 the full control effect; potency means the concentration at half of the fitted maximal effect.
SMILES,MARV entry inh,Lassa entry
COc1ccccc1N1CCN(CCCCN2C(=O)CCC2=O)CC1,-5%,2%
Cc1cc(C(C)(C)CC(C)(C)C)ccc1OCCOCC[N+](C)(C)Cc1ccccc1,11µM*,?
CCCCCCCCCCCCSCCOCCO,18%,-13%
Cc1ccc(C(=O)OC[C@H]2O[C@H](Cl)C[C@H]2OC(=O)c2ccc(C)cc2)cc1,1%[8.59 µM],-6%[8.59 µM]
CN1CCN(C2=Nc3ccccc3Sc3ccc(Cl)cc32)CC1,25µM*,?
COc1ccccc1C1CN(Cc2c(O)cccc2OC)Cc2ccccc2O1 (configuration not stated),2%,-15%
O=C(CCCN1CCC(O)(c2ccc(Br)cc2)CC1)c1ccc(F)cc1,?,-16%[17.8 µM]
COc1ccc2c(c1)-c1nc(-n3ncc(C(=O)NC[C@@H]4CCCN5CCCC[C@H]45)c3C)ncc1CC2,5µM*,35µM*
O=C(c1ccc(N2CCC(NCCCn3ncc4ccccc43)CC2)cc1)N1CCc2ccccc2C1,20µM*,?
C[C@@H](c1ccccc1)N1C(=O)[C@@H]2[C@H]3[C@H](O)[C@H](O)CC(=NNC(=O)OCc4ccccc4)[C@@H]3CC[C@H]2C1=O,-18%[8.59 µM],-28%[8.59 µM]
Oc1cc(O)c2c(c1)OC(c1cc(O)c(O)c(O)c1)C(O)C2 (configuration not stated),?,3%
CC(=O)CCC(=O)N1CCC(n2c(C3CCCO3)nc3cc(C(F)(F)F)ccc32)CC1 (configuration not stated),1%,0%
Cc1ccc(CN2CC(N3CCN(Cc4cccc(C)c4)CC3)CS2(=O)=O)cc1 (configuration not stated),20%,10%
O=S1(=O)CC(N2CC=CC2)CN1CCc1ccccc1 (configuration not stated),20%,18%
COc1cccc([C@@H]2Oc3ccc(Br)cc3C(=O)[C@@H]2O)c1,31%[8.59 µM],34%[8.59 µM]
C=CCOC(=O)C(C(C)=O)[C@@H](NC(=O)OC)c1ccc(Cl)cc1 (some centres not stated),-10%[8.59 µM],-4%[8.59 µM]
CC[C@@H]1/C=C/C=C/C[C@H](C)[C@@H](O)[C@](C)(O)C(=O)[C@H](C)[C@@H](O)[C@H](C)C(=O)[C@H](C)[C@@H](O)[C@H](C)/C=C/C(=O)O[C@H]2[C@@H](C)[C@@H](CC1)O[C@@]1(CC[C@@H](C)[C@@H](C[C@H](C)O)O1)[C@@H]2C,10µM*,40µM*
CC(=O)O[C@H]1C[C@@H](O[C@@H]2[C@H](C)O[C@H](O[C@@H]3[C@H](C)O[C@H](O[C@@H]4CC[C@@]5(C)[C@@H](CC[C@]6(C)[C@]5(C)C[C@H](O)[C@]5(C)[C@@H](C7=CC(=O)OC7)CC[C@@]56O)C4)C[C@@H]3O)C[C@@H]2O)O[C@@H](C)[C@H]1O[C@H]1O[C@@H](CO)[C@@H](O)[C@@H](O)[C@@H]1O,0.89µM*,0.89µM*
COc1cc(CC(C)N)c(OC)cc1Br (configuration not stated),18µM*,?
CCc1cc(Cl)c(OC)c(C(=O)NC[C@@H]2CCCN2CC)c1O,4.5µM*,?
C[C@@H](ON=C1[C@H]2CCn3c(=O)n(-c4ccccc4)c(=O)n3[C@@H]2[C@H](O)[C@@H]2O[C@H]12)c1cn([C@@H]2COC[C@@H]2O)nn1,36%[8.59 µM],-19%[8.59 µM]
N#Cc1cccc(OCc2cn(CC(=O)c3ccc(O)cc3)nn2)c1,1%,-15%
CN1CCN(CCCN2c3ccccc3Sc3ccc(C(F)(F)F)cc32)CC1,16µM*,22µM*
CCCCC#C[C@@H]1C=C[C@H](Oc2ccc(C(=O)OC)cc2)[C@@H](COC(=O)OCC)O1,16%[8.59 µM],6%[8.59 µM]
O=C(/C=C\c1ccc(O)c(O)c1)O[C@@H](Cc1ccc(O)c(O)c1)C(=O)O,?,-16%
SMILES,MARV entry inh,Lassa entry
COCC=CC1=CC2=CC(=O)C(C)(OC(=O)c3cnc4ccccc4n3)C(=O)C2=CN1C1CC1 (configuration not stated),32%[8.59 µM],6%[8.59 µM]
CCOC(=O)C(CCc1ccccc1)NC(C)C(=O)N1CCCC1C(=O)O (configuration not stated),6%,4%
COc1cc2c(cc1CC=C(C)C)C(=O)C[C@@H](c1ccc(O)cc1)O2,?,8.9µM*
Cn1ccc2c(C=Cc3ccc(F)cc3)cc3c(c21)C1CCC3O1 (configuration not stated),-20%,0%
CCCNC(=O)[C@H]1O[C@@H]1C(=O)N[C@H](C(=O)N1CCC[C@H]1C(=O)OC)[C@@H](C)CC,2.5µM*,10µM*
C[C@]12CC[C@H](OS(=O)(=O)O)CC1=CC[C@@H]1[C@@H]2CC[C@]2(C)C(=O)CC[C@@H]12,-8%,-7%
COc1cc(C(=O)N2CCCCCCC2)cc(OC)c1OC,-5%,-20%
COC(=O)C1=C2CCO[C@@H]2[C@H]2[C@@H](C)[C@H](OC)c3ccccc3[C@H]12,0%[8.59 µM],-24%[8.59 µM]
CCN(CC)CCOC(=O)C1(C2CCCCC2)CCCCC1,11µM*!,?
OC1(c2ccc(Cl)cc2)CCN(Cc2c[nH]c3ccccc23)CC1,8.9µM*,?
CCC(=O)O[C@](Cc1ccccc1)(c1ccccc1)[C@H](C)CN(C)C,28µM*,-13%
CCN1C(=NCc2ccc(OC)cc2)NC(c2cccc(F)c2)C(C(=O)OC)=C1C (configuration not stated),2%[8.59 µM],18%[8.59 µM]
COC(=O)C1=C(C)NC(C)=C([N+](=O)[O-])C1c1ccccc1C(F)(F)F (configuration not stated),-27%,-29%
C=CCO[C@@H]1C=C[C@@H](c2ccccc2)O[C@@H]1COC,18%[8.59 µM],4%[8.59 µM]
